According to PubChem BioAssay AID1117361 (Southern Research Institute, 2015):
In all, about 3,600 compounds went through this assay and about 900 (25%) were called active. The list is a sample of the results. Potency and affinity values are given separately. Values without a mark were called inactive. No rule for the calls is given here.

target: Protein Tat (Human immunodeficiency virus type 1 group M subtype B (isolate HXB2)) (UniProt P04608); test: HIV-1 Tat–TAR interaction blockers – biochemical, fluorescence polarization, FAM-labeled TAR RNA, counter-screen for Vif-APOBEC3G degradation inhibitor project, dose response (AID 1117361); settings: Tat-TAR RNA binding; series mostly up to 100 µM; inhibition: at the top concentration

Compound	inhibition [%]	outcome
Clc1ccc(-c2nnnn2-c2ccc(Cl)c(Cl)c2)cc1Cl	4.73	
CCc1nnc(SCC(=O)NC2CCCCC2)nc1CC	13.6	
Fc1ccc(-c2nnc(Cc3nnc(-c4ccc(F)cc4)o3)o2)cc1	1.36	
Cc1ccc2c(c1C)NC(=O)C2(O)CC(=O)c1ccc2c(c1)OCO2 (stereo not given)	2.73	
O=C(NCc1ccc2c(c1)OCO2)c1cc2ncc(Br)cn2n1	25.9	
CCOc1ccc(N(CC(=O)NCCC2=CCCCC2)S(=O)(=O)c2ccccc2)cc1		inactive
CCNC(=O)OCC(CC)NC(=O)OCC(C)C (stereo not given)		inactive
Cc1cc(C)cc(-c2nnc(SCC(=O)NCc3cccs3)o2)c1		inactive
CCN(CC)c1ccc(/C=C2\C(=O)N(c3nnc(C)c(=O)[nH]3)N=C2C)cc1		inactive
Cc1noc(C)c1C(=O)N1CCN(c2ncccn2)CC1	2.7	
c1ccc(N2CCN(c3ccc4nncn4n3)CC2)nc1	2.03	
CCCCc1ccc(-c2nc(N)n[nH]2)cc1	1.35	
COCCCN1CC23C=CC(O2)C(C(=O)O)C3C1=O (stereo not given)	8.11	
CC1CCN(c2ccc([N+](=O)[O-])c(SCCO)c2)CC1		inactive
Cc1ccc(S(=O)(=O)NCCCOC(=O)Nc2ccncc2)cc1	7.5	
O=C(C1CCC(CNc2c(N3CCCCC3)c(=O)c2=O)CC1)N1CCN(C2CCCCC2)CC1 (stereo not given)		inactive
O=C(CSc1nnnn1-c1ccc2c(c1)CCC2)Nc1ccc2c(c1)OCCO2		inactive
CCOC(=O)c1c(NC(=O)Cn2nnc(-c3ccccc3Cl)n2)sc(C)c1C	0.68	
COc1ccc(OC)c(NC(=O)CSc2nc3ccccc3c(=O)n2CC2CCCO2)c1 (stereo not given)	1	
Cc1nn(Cc2ccccc2)c(C)c1C(=O)OCC(=O)c1cc(C)n(C2CC2)c1C	12.2	
Cc1cnc(NC(=O)CSc2nnc(CNc3ccc(F)cc3)n2CC2CCCO2)s1 (stereo not given)	26.6	
COC(=O)C1=CN(CC2CCCO2)C=C(C(=O)OC)C1c1ccccc1C(F)(F)F (stereo not given)	4.77	

Compound	inhibition [%]	outcome
[O-]/[N+](=C\C=C\c1ccccc1)c1ccccc1		inactive
COc1ccc(C2CC(C(F)(F)F)n3nc(C(=O)NCc4c(C)nn(C)c4C)c(Cl)c3N2)cc1 (stereo not given)		inactive
O=S1(=O)Nc2c(ccc3cccnc23)-c2ccccc21	2.05	
CCN(CC)c1ccc(NC2=C(Cl)C(=O)c3ccccc3C2=O)cc1	6.6	
O=C1CSC(c2cccnc2)N1Cc1cccnc1 (stereo not given)	20.6	
COc1ccc(OCC(=O)O/N=C(\N)Cc2ccc(Cl)cc2)cc1	0.68	
CCOC(=O)CN(C(=O)CSc1nnc(COc2ccc(OC)cc2)n1CC)c1ccccc1		inactive
Oc1c(C(c2ccccc2)N2CCN(Cc3ccccc3)CC2)sc2ncnn12 (stereo not given)		inactive
Fc1ccc(C(CCCn2nnc(-c3cccnc3)n2)c2ccc(F)cc2)cc1		inactive
Cc1nc2cc(NC(=O)Nc3ccc(N4CCOCC4)cc3)ccc2n1C		inactive
Cc1cc(CN2C(=O)c3ccccc3C2=O)cc(N2CCOCC2)c1		inactive
Oc1ccccc1/C=N/Nc1nccnc1Cl	5.46	
COc1ccc(/C=C/c2nnc(NC(=O)CSc3ccc(C)cc3)s2)cc1		inactive [at 50 µM]
COC(=O)C(NC(=O)c1ccco1)(Nc1nc(C)cs1)C(F)(F)F (stereo not given)	8.78	
COC(=O)c1ccc(CSc2nc3ccccc3c(=O)n2-c2ccc(OC)c(OC)c2)o1	3.38	
C=CCN1C(=O)CSc2ccc(C(=O)NCc3ccco3)cc21	10.9	
C=CCN1C(=O)c2ccc(C(=O)N3CCN(c4ccccc4OC)CC3)cc2C1=O		inactive
COC(=O)c1cc(OC)c(OC)cc1NC(=O)c1ccco1		inactive
CCn1cc(C(=O)NCc2ccco2)c2cc(OC)c(OC)cc2c1=O	2.73	
CCOC(=O)C1=C(CNCCc2ccc(Cl)cc2)NC(=O)NC1c1ccc2c(c1)OCO2 (stereo not given)		inactive
CCSc1nnc(NC(=O)c2ccc3ccccc3n2)s1	7.43	
Cc1cc(C)n(-c2nc(Nc3ccccc3C(F)(F)F)nc(-n3nc(C)cc3C)n2)n1		inactive

Compound	inhibition [%]	outcome
O=C(CSc1ccc2nnc(-c3cccnc3)n2n1)NCC1CCCO1 (stereo not given)		inactive
Cc1c(NC(=O)/C(C#N)=C/C2CC=CCC2)c(=O)n(-c2ccccc2)n1C (stereo not given)	6.08	
O=C(c1ccccc1Cl)N(C(=O)c1ccccc1Cl)c1nccc(-c2cccs2)n1	6.08	
O=[N+]([O-])c1ccc(/C=N/Nc2nc(N3CCCC3)nc(N3CCCC3)n2)o1	7.01	
Cc1ccccc1Cn1cc(NC(=O)c2cc(C3CC3)on2)cn1	8.25	
CCOC(=O)N1CCN(C(=O)C2CCCN(S(=O)(=O)c3ccc(C)cc3)C2)CC1 (stereo not given)	12.2	
CCN1CCN(c2ccc(S(=O)(=O)N3CCCCC3)cc2NC(=O)Cc2ccc(Cl)c(Cl)c2)CC1		inactive
Clc1ccc(Nc2nc(C3CC3)cs2)cc1		inactive
CCN(c1cccc(C)c1)S(=O)(=O)c1cnc[nH]1		inactive
Cn1nc(-c2ccc(Cl)cc2)c2cc(C(=O)N3CCN(C(=O)c4ccco4)CC3)sc21	2.03	
Cn1nc(-c2ccc(Cl)cc2)c2cc(C(=O)NCCCN3CCOCC3)sc21	3.38	
O=C(O)CC(Cn1cnnn1)c1ccccc1 (stereo not given)	12.4	
COc1ccc(Cl)cc1N(C)C(=O)CCNC(=O)Cn1cnc2ccccc2c1=O	6.82	
Cc1csc(=O)n1CC(=O)OCC(=O)c1ccc(Br)cc1		inactive
CCOc1cccc(CN2CCCC(C(=O)Nc3cccc(-n4cccn4)c3)C2)c1 (stereo not given)	7.68	
CC(=O)Nc1ccc(S(=O)(=O)Nc2nnc(C(C)C)s2)cc1		inactive
CSc1nc(N2CCOCC2)c2c(c1C#N)CC(C)(C)OC2	4.73	
N#Cc1nc(-c2ccco2)oc1N1CCN(c2ccccc2)CC1		inactive
CCOc1cc(S(=O)(=O)N(CC)CC)c(OCC)cc1-n1cnnn1	5.41	
Cc1nnc(NC(=O)c2ccc(S(=O)(=O)N(C)Cc3ccccc3)cc2)o1	3.41	
CC1(C)CC(Nc2ccc(Nc3ccccc3)cc2)CC(C)(C)N1		inactive
CCC1=C2CC[C@H]3C(=O)NC(=O)[C@H]3[C@H]2[C@@]2(Cc3ccccc3)C(=NCC(=O)OC)OC(=O)N2C1=O	1.65	

Compound	inhibition [%]	outcome
Nc1nc(Sc2ccc([N+](=O)[O-])c3nonc23)c2[nH]cnc2n1	18.4	
Nc1nc(SCc2nc3scc(-c4ccccc4)c3c(=O)[nH]2)n[nH]1	3.67	
S=c1[nH]nc(Cn2nnc3ccccc32)n1-c1ccccc1		inactive
COc1ccccc1C(=O)Nc1ccc(-c2nnc(SCC(=O)O)n2C)cc1	18.1	
Cc1cc(C(=O)NNC(=O)CCC2CCCCC2)c(C)o1		inactive
Cc1cc(/C=C2\SC(=S)NC2=O)c(C)n1C	4.34	
CCOC(=O)c1c(-c2cccs2)csc1NC(=O)CC(C)C	5.41	
Cc1ccc(C(=O)N2CCN(c3ccccc3)CC2)cc1C	10.9	
CC(=O)C1CCN(Cc2ccccc2)CC1	13	
Cc1cc(/C=N/n2cnnc2)c(C)n1-c1cccc(Cl)c1	14.9	
Cc1ccc(-n2nc(C(=O)O)c3ccccc3c2=O)cc1C	0.68	
Cc1c(C=O)c(C=O)c(C)n1Cc1ccccc1	11.6	
O=C(O)c1ccc(N2C(=O)c3cccnc3C2=O)cc1		inactive
O=C(OC(C(=O)NCc1cccs1)c1ccccc1Cl)c1ccco1 (stereo not given)		inactive
O=S(=O)(c1cccc2ccccc12)n1nnc2ccccc21	2.7	
O=C(OCn1cncn1)c1ccc(Cl)cc1Cl	0.68	
CC(C)(C)OC(=O)N1CCC[C@H]1c1nnc(SC/C=C/c2ccccc2)o1	9.46	
Clc1ccc(C2=Nn3c(nnc3-c3cc(-c4ccccc4)n[nH]3)SC2)cc1	8.78	
O=C(O)c1ccc2c(c1)N(Cc1cccc(F)c1)C(=O)CS2		inactive
Cc1cc(NS(=O)(=O)c2cc(Cl)sc2Cl)no1	4.34	
O=C(O)c1cc(-c2ccccc2)on1		inactive
COc1ccc(C(=O)N2CCCC(C(=O)N3CCCCCC3)C2)cc1 (stereo not given)	4.05	

Compound	inhibition [%]	outcome
Cc1ccc(S(=O)(=O)N(C)CC(O)Cn2c3ccccc3c3ccccc32)cc1 (stereo not given)	6.08	
COc1cc(/C=C2/C(=O)N(c3ccc(Br)cc3)N=C2C)cc(OC)c1OC	5.68	
CC(=O)Nc1ccc(OCC(=O)N2CCc3ccccc3C2)cc1		inactive
CCn1ncc(/C=C/C(=O)NCc2cn(C)nc2C)c1C	4.05	
Cn1c(=O)cc(SCC(=O)NCCCN2CCOCC2)c2ccccc21		inactive
O=C(c1ccccc1)N1CCN(c2ccc(Cl)cc2)CC1	12.8	
Cc1ccc(-c2nc(-c3ccccc3)no2)cc1		inactive
Cc1cccc(C)c1NC(=O)Cn1c(=O)n(CCCC(=O)NCc2ccco2)c(=O)c2sccc21	1.36	
NS(=O)(=O)c1ccc(N=Nc2ccc(=O)[nH]c2O)cc1	5.01	
COc1cc(NC(=O)CSCC(=O)N(C)C2CCCCC2)cc(OC)c1	1.65	
Cc1ccccc1OCC(=O)OCC(=O)c1ccc(OC(=O)c2ccccc2)cc1	3.67	
Cc1ccc(Nc2nc(C(=O)NCc3ccco3)cs2)cc1	12.8	
c1coc(CNc2nc(-c3cccs3)cs2)c1	20.6	
COCCOC(=O)CC1=NC(=O)CS1		inactive
Cc1cc(C(F)F)n2ncc(C(=O)NCc3ccccc3C(F)(F)F)c2n1		inactive
Cc1cc(C)c(Cc2c(C)nc3c(C(=O)NCc4ccco4)cnn3c2C)c(C)c1	2.73	
COc1cc(OC)cc(C(=O)NC(=S)N2CCN(c3ccc(C(F)(F)F)cc3[N+](=O)[O-])CC2)c1	2.7	
CSCCC(NC(N)=O)C(=O)NCc1ccc(Cl)cc1 (stereo not given)	2.7	
COc1ccc(N2C(=O)CC(Sc3nc(C)c4c(n3)CCCC4)C2=O)cc1 (stereo not given)	6.08	
O=S(=O)(c1ccc(S(=O)(=O)N2CCCC2)cc1)N1CCCCCC1		inactive
CC(C)(C)c1ccc(S(=O)(=O)N2CCCCC2)cc1	17.3	
CC1=C(C(=O)OCCOc2ccccc2)C(c2ccc(C)o2)C2=C(CC(C)(C)CC2=O)N1 (stereo not given)	2.05	
